The record followed here is ChEMBL document CHEMBL1961873, “Compounds: GSK PKIS; Assays: Nanosyn kinase panel” (2012).

Test [1] has as its target Mitogen-activated protein kinase 3 (Homo sapiens) (UniProt P27361). Particulars: at 1 µM.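 Also: values are mean percent inhibition of MAPK3.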
Test [2] has as its target SRSF protein kinase 3 (Homo sapiens) (UniProt Q9UPE1). Particulars: at 0.1 µM.
The target is the same in test [3]. Particulars: at 1 µM.
For test [4], the target named is Mitogen-activated protein kinase 14 (Homo sapiens) (UniProt Q16539). Particulars: at 0.1 µM.
The target is the same in test [5]. Particulars: at 1 µM.
In test [6] the target is Mitogen-activated protein kinase 11 (Homo sapiens) (UniProt Q15759). Particulars: at 0.1 µM.
Test [7] has the same target. Particulars: at 1 µM.
Test [8] has as its target T1, Mitogen-activated protein kinase 13 (Homo sapiens) (UniProt O15264).
T1 sequence (whole entry): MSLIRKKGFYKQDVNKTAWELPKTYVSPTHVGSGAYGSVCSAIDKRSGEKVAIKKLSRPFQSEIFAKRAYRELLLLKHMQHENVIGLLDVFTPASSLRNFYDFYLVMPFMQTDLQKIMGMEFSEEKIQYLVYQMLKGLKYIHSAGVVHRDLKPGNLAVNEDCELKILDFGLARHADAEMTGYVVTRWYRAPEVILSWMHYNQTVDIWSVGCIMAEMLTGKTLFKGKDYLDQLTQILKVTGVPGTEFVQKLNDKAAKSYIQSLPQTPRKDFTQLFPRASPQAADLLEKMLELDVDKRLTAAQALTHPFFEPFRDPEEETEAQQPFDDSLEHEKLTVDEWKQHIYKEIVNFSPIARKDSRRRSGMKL
Particulars: at 0.1 µM.

Test [9] deals with T1, Mitogen-activated protein kinase 13 (Homo sapiens). Particulars: at 1 µM.
Test [10] addresses T2, Mitogen-activated protein kinase 12 (Homo sapiens) (UniProt P53778).
T2 sequence (whole entry): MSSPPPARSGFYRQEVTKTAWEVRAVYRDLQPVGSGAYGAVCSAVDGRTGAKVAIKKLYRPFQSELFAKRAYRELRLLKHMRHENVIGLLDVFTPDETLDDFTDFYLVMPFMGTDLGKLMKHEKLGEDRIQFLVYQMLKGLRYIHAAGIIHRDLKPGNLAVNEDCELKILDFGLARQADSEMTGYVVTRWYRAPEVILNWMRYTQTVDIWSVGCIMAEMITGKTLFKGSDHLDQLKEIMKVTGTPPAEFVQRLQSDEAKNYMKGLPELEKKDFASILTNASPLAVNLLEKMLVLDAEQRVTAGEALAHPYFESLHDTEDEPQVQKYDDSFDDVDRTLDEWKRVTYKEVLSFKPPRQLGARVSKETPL
Particulars: at 0.1 µM.

Test [11] concerns the target T2, Mitogen-activated protein kinase 12 (Homo sapiens). Particulars: at 1 µM.
The target of test [12] is SRSF protein kinase 1 (Homo sapiens) (UniProt Q96SB4). Particulars: at 0.1 µM.
For test [13] the target is unchanged. Particulars: at 1 µM.
Test [14] deals with Phosphatidylinositol 4,5-bisphosphate 3-kinase catalytic subunit alpha isoform (Homo sapiens) (UniProt P42336). Particulars: at 0.1 µM.
The target is the same in test [15]. Particulars: at 1 µM.
Test [16] deals with T3, Phosphatidylinositol 4,5-bisphosphate 3-kinase catalytic subunit delta isoform (Homo sapiens) (UniProt O00329).
T3 sequence (whole entry): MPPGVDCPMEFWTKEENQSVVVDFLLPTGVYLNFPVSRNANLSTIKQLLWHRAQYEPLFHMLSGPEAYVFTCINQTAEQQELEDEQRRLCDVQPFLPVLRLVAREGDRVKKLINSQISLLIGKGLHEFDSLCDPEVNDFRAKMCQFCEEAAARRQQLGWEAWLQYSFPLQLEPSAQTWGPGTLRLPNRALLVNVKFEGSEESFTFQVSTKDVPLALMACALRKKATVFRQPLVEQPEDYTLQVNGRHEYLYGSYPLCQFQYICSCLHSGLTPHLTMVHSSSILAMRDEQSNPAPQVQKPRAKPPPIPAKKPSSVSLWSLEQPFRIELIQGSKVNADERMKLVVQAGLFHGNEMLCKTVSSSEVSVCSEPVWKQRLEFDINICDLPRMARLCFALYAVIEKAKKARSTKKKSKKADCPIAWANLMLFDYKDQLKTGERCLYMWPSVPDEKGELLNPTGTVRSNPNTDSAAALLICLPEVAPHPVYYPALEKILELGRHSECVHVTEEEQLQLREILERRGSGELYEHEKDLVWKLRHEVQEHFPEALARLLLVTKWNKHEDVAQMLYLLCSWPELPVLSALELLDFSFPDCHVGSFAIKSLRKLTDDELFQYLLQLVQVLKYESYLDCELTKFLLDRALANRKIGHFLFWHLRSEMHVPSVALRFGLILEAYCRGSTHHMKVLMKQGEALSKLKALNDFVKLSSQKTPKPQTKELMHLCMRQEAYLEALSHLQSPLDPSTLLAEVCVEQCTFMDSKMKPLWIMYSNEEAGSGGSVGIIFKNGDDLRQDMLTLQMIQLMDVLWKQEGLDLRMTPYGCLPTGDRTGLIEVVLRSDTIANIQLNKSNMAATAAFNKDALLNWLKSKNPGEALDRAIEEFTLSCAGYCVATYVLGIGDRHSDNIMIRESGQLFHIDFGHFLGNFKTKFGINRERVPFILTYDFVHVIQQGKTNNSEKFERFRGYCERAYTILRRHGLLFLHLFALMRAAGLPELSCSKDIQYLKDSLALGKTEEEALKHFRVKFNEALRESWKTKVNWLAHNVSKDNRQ
Particulars: at 0.1 µM.

The target in test [17] is T3, Phosphatidylinositol 4,5-bisphosphate 3-kinase catalytic subunit delta isoform (Homo sapiens). Particulars: at 1 µM.
The target in test [18] is Phosphatidylinositol 4-kinase beta (Homo sapiens) (UniProt Q9UBF8). Particulars: at 0.1 µM.
For test [19] the target is unchanged. Particulars: at 1 µM.
Test [20] deals with Sphingosine kinase 1 (Homo sapiens) (UniProt Q9NYA1). Particulars: at 0.1 µM.
Sphingosine kinase 1 (Homo sapiens), sequence (Q9NYA1 whole entry): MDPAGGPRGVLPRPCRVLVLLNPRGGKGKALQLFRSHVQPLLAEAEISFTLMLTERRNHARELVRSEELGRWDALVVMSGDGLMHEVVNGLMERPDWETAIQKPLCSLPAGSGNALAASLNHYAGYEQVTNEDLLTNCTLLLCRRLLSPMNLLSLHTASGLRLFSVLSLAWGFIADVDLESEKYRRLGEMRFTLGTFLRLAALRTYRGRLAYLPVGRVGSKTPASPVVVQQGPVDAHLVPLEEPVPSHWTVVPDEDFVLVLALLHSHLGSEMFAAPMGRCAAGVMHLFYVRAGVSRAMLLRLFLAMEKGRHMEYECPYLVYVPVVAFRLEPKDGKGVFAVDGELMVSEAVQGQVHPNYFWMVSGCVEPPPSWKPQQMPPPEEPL

SRSF protein kinase 3 (Homo sapiens), sequence (Q9UPE1 whole entry): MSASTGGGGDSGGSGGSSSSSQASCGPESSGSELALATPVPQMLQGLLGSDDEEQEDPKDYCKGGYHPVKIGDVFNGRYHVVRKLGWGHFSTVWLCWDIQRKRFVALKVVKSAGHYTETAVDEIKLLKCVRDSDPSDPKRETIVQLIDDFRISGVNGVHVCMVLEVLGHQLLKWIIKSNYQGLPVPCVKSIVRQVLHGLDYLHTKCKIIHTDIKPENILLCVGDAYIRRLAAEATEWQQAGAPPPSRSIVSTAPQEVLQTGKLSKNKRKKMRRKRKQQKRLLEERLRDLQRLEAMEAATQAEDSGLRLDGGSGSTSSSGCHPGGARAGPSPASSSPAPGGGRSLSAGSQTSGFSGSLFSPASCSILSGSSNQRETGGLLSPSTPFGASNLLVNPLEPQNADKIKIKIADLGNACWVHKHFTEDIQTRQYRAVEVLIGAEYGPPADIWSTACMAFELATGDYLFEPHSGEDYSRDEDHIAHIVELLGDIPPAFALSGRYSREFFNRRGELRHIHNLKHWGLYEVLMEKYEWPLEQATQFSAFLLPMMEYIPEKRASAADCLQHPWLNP
Mitogen-activated protein kinase 11 (Homo sapiens), sequence (Q15759 whole entry): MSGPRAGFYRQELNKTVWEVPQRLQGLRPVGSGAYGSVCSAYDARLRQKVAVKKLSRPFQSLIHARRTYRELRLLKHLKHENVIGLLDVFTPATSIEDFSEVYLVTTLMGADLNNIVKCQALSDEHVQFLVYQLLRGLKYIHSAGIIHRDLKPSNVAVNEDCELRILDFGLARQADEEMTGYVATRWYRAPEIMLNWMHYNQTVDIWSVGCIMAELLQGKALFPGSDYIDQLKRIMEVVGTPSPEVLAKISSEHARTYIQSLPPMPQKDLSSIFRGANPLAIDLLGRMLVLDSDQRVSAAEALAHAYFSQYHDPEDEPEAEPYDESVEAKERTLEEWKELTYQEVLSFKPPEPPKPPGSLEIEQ
Mitogen-activated protein kinase 14 (Homo sapiens), sequence (Q16539 whole entry): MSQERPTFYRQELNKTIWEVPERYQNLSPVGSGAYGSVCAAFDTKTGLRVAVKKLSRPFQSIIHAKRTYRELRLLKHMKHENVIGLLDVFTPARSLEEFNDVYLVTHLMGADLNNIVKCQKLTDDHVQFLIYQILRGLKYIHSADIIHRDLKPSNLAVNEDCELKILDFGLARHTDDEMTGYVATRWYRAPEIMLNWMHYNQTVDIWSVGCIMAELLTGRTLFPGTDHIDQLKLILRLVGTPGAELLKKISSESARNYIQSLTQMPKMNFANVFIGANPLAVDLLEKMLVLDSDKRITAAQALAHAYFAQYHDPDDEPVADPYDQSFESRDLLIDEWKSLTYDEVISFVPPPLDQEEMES
SRSF protein kinase 1 (Homo sapiens), sequence (Q96SB4 whole entry): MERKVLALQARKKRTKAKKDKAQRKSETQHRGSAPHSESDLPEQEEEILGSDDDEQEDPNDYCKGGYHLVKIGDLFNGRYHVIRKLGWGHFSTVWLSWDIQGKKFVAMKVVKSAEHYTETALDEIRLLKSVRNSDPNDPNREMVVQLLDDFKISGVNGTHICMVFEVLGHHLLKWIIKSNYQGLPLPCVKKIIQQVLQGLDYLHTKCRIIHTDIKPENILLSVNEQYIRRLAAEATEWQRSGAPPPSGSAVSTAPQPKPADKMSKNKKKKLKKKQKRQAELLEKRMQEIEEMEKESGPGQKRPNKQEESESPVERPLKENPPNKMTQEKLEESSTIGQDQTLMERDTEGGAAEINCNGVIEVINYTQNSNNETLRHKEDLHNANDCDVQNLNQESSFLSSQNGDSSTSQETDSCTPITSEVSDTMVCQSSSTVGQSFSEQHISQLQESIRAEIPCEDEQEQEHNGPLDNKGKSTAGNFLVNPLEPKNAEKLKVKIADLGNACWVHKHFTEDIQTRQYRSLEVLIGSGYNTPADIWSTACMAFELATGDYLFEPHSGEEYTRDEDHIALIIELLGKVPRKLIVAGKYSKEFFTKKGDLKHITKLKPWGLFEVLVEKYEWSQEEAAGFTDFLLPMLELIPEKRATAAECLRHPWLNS
Phosphatidylinositol 4,5-bisphosphate 3-kinase catalytic subunit alpha isoform (Homo sapiens), sequence (P42336 whole entry, canonical isoform): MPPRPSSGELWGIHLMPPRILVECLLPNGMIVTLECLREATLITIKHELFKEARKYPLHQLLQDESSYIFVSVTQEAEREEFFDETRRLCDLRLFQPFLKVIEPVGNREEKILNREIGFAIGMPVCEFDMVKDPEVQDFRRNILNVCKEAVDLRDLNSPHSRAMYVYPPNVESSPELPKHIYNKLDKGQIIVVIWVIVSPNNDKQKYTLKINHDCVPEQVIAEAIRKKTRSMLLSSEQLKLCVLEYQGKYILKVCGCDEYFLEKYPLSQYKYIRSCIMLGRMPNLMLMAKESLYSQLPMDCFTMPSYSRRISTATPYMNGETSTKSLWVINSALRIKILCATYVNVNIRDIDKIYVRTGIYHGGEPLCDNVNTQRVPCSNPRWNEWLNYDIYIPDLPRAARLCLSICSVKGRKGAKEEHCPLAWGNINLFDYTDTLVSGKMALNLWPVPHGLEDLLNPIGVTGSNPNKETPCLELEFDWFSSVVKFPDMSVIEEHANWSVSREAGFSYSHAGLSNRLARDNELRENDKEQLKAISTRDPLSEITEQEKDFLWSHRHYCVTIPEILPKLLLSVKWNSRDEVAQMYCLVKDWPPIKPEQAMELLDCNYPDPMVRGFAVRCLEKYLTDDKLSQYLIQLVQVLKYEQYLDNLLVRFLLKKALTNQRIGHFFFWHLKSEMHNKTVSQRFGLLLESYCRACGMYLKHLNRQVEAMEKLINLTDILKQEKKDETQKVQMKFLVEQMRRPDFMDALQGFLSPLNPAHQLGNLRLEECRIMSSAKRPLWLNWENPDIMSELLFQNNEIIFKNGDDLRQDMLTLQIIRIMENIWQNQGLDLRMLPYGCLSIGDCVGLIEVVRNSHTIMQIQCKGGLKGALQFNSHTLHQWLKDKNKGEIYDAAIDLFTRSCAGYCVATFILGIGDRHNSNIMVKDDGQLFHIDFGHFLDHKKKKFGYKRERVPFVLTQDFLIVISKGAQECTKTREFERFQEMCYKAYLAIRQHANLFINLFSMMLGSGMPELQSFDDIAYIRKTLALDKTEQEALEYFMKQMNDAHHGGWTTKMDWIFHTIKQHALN
Phosphatidylinositol 4-kinase beta (Homo sapiens), sequence (Q9UBF8 2-816 limits assumed): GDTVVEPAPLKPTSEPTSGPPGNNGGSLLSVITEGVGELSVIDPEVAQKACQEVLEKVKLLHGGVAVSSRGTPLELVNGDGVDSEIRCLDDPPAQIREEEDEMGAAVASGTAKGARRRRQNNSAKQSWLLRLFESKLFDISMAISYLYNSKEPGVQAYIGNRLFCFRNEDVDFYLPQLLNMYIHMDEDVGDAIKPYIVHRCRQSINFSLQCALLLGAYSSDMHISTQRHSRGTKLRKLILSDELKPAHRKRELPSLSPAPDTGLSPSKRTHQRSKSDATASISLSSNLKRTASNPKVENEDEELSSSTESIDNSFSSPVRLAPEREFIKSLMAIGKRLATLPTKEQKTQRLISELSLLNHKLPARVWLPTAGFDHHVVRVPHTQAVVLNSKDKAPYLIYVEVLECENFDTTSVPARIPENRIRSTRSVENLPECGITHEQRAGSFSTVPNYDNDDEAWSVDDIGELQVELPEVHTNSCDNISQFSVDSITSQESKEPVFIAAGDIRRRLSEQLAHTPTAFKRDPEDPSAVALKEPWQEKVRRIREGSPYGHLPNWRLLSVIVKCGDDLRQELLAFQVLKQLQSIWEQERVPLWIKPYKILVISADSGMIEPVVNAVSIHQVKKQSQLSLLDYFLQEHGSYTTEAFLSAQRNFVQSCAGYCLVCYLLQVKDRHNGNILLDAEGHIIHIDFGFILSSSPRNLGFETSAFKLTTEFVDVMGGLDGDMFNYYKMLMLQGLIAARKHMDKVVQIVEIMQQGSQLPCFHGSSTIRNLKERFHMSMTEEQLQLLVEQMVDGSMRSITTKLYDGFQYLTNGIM
Mitogen-activated protein kinase 3 (Homo sapiens), sequence (P27361 whole entry): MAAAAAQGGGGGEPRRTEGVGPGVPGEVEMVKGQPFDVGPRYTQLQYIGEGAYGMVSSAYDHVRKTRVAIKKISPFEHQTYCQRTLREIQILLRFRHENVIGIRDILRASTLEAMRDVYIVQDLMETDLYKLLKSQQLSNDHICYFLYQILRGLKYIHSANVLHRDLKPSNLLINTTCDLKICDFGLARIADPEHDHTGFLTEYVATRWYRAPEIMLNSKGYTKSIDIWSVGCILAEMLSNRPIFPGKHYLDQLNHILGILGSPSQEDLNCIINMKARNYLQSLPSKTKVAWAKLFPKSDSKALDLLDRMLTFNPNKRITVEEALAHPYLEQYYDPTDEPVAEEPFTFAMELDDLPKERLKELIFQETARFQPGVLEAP

On to `CCCN1CCCC(c2ccc(Nc3nc(Nc4cc(F)ccc4C(N)=O)c4cc[nH]c4n3)c(OC)c2)C1` (stereo not given), for which the inhibition turned out to be 9.65% in test [1]; 4.66% in test [2]; 28.2% in test [3]; 13.9% in [4]; 17.1% in test [5]; 7.57% in test [6]. For the same compound, the inhibition in test [7] is 14.5%; in [8], 6.1%; in test [9], 7.07%; in [10], 3.99%; in test [11], 3.39%; in test [12], -0.71%. In addition, the inhibition in test [13] was 7.5%; in [14] it was 2.9%; in test [15] it was 5.55%; in [16], 2.18%; in test [17], 9.74%; in [18], -3.21%. Also, the inhibition is -1.21% in [19] and -0.22% in test [20].

Consider `Cc1ccc2c(c1)/C(=N/Nc1ccc(S(N)(=O)=O)cc1)C(=O)N2`, for which the inhibition in test [1] is 1.36%; in test [2], -0.75%; in test [3] it was -2.57%; in test [4], 1.29%; in [5], 5.27%; in [6] it was 3.1%. Also, the inhibition in test [7] is 6.52%; in test [8], -0.85%; in [9], 0.5%; in test [10], 0.27%; in [11], -0.05%; in test [12] it was -2.83%. Moreover, the inhibition is -5.98% in test [13]; -1.13% in test [14]; 8.11% in test [15]; 1.23% in test [16]; 2.01% in test [17]; 6.34% in [18]. For the same compound, the inhibition was 1.81% in test [19] and -1.11% in test [20].

Regarding `NS(=O)(=O)c1cccc(Nc2cc(-c3ccc(F)cc3)n[nH]2)c1`, the inhibition is 3.77% in [1]; -0.26% in [2]; 3.28% in test [3]; 1.56% in [4]; 7.1% in test [5]; 1.06% in [6]. In addition, the inhibition in test [7] was 5.29%; in test [8], 2.2%; in test [9], 2.89%; in test [10], -0.78%; in test [11], 1.49%; in test [12], -1.05%. The inhibition in [13] is 3.13%; in test [14] it was 1.31%; in test [15], 3.66%; in [16], -0.13%; in [17], 0.5%; in test [18] it was 2.18%. Also, the inhibition in test [19] came out at 0.88%; in test [20], 0.58%.

With `FC(F)(F)c1ccc(-c2nn3ncccc3c2-c2ccnc(Nc3ccc4c(c3)OCCO4)n2)cc1`, the inhibition in test [1] was 3.1%; in test [2] it was 5.92%; in test [3], 1.12%; in test [4], 17.1%; in test [5] it was 67.5%; in [6], 3.8%. Also, the inhibition in test [7] was determined as 36.8%; in test [8], 5.26%; in test [9], 0.38%; in test [10] it was 4.31%; in [11], 2.26%; in [12] it was 8.18%. The inhibition in [13] was 13%; in test [14] it was 0.21%; in test [15], -2.14%; in [16], 1.63%; in [17], 0.41%; in test [18], 1.96%. In addition, the inhibition was -3.87% in [19] and 0.8% in test [20].

Turning to `Cc1ccc(NC(=O)CC2CC2)cc1-c1ccc(C(=O)NCC2CC2)cc1`, the inhibition in test [1] is 3.92%; in test [2], -0.32%; in test [3] it was 3.16%; in [4], 29.7%; in [5], 74.3%; in test [6], 17.2%. In addition, the inhibition in [7] was 60.8%; in test [8], 3.22%; in [9], 4.09%; in [10] it was 0.38%; in [11] it was 2.02%; in [12] it was -0.1%. The inhibition in [13] is 1.32%; in [14], 2.05%; in test [15] it was 3.63%; in test [16], 0.9%; in test [17] it was 1.78%; in test [18] it was -3.28%. The inhibition is -2.41% in test [19] and -0.38% in test [20].

As for `CCS(=O)(=O)c1ccc(OC)c(Nc2nccc(N(C)c3ccc4c(C)n[nH]c4c3)n2)c1`, the inhibition was 4.25% in test [1]; -3.37% in test [2]; -0.4% in test [3]; 5.92% in [4]; 8.09% in test [5]; 3.01% in [6]. Further, the inhibition in test [7] was 3.67%; in test [8], 4.71%; in [9], 2.73%; in [10], 2.34%; in test [11] it was 3.12%; in [12], -3.64%. Further, the inhibition was -4.44% in test [13]; 4.66% in [14]; 3.7% in test [15]; 2.01% in test [16]; 2.75% in [17]; 0.2% in test [18]. Further, the inhibition in test [19] is -1.28%; in test [20], 4.16%.

On to `CN(C)C(=O)O[C@H]1CN[C@H](C#Cc2cc3ncnc(Nc4ccc(OCc5cccc(F)c5)c(Cl)c4)c3s2)C1`, for which the inhibition in test [1] is 3.14%; in [2] it was 0.23%; in [3] it was -1.8%; in test [4], 1.35%; in test [5], 7%; in test [6], 0.51%. Also, the inhibition in test [7] is 1.53%; in [8], -0.2%; in [9] it was 2.51%; in test [10], 0.18%; in test [11], 1.22%; in test [12], -0.93%. Besides, the inhibition is -1.25% in [13]; 1.47% in [14]; 31.7% in test [15]; 1.7% in test [16]; 17.4% in [17]; 4.95% in test [18]. Besides, the inhibition is -3.29% in test [19] and 0.36% in test [20].

In general, inhibition refers to the drop in the measured response relative to a control, in per cent.
